Screening results as filed in PubChem BioAssay.
Rows were chosen to be rich in hits. Some 3% of all compounds tested hit in one or more screens of this group.
SENP8 block-1 – inhibitors of human SENP8 protease; 330,000 compounds, 1.2% hits; Q96LD8; inhibition, % at 10 µM; purified SENP8, Z-RLRGG-aminoluciferin cleavage, luminescence; in the data active means inhibition above about 50%
Target sequence (Q96LD8 whole entry, looked up): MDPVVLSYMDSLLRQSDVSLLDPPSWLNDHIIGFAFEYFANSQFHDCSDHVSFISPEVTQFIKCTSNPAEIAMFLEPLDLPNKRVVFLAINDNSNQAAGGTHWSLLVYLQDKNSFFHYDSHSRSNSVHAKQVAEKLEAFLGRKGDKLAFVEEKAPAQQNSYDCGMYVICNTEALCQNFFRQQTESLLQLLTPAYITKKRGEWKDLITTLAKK
TRAIL sens C8 – caspase-8 TRAIL sensitization | 360,000 compounds, 1% hits | NB7+C8 cells + TRAIL, ATPlite viability luminescence | inhibition (viability loss, TRAIL sensitization), % at 10 µM | AID 624354;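 active means compounds causing at least 50% loss of cell viability in the single-dose screen, relative to plate controls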
SENP7 block – inhibitors of human SENP7 protease. 330,000 compounds, 1.5% hits. AID 434973. inhibition, % at 5 µM. recombinant SENP7, Z-RLRGG-aminoluciferin luminescence, 40 min. Q9BQF6;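 active means inhibition above about 50% at the single test dose, limit read from the data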;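 further: plate controls were DMSO with enzyme for no effect and no enzyme buffer wells for full effect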
Target sequence (Q9BQF6 706-1050 limits assumed): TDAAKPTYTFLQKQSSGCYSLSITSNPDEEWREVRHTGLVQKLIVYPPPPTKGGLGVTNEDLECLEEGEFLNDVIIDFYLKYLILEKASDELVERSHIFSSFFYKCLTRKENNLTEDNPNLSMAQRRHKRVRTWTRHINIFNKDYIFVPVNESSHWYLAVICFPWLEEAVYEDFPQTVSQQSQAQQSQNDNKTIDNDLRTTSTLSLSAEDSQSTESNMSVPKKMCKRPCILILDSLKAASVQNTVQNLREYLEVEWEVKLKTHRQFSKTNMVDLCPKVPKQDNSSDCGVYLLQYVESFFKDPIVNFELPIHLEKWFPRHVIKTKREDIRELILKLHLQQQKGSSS
PPC-1+TRAIL kill – kills PPC-1 cancer cells in the presence of TRAIL. PPC-1 cells + TRAIL, ATPLite viability luminescence. cell killing (% activity), % at 4 µM or 5 µM. 220,000 compounds, 0.41% hits;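 active means cell killing above 50% in the first pass at 4 µM, then a duplicate retest at 5 µM averaging 50% or more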;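 further: plate controls were cells with TRAIL plus DMSO for no effect and medium-only wells lacking cells for full effect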
SENP8 block-2 – inhibitors of human SENP8 protease. recombinant SENP8, Nedd8 substrate fluorescence. inhibition, % at 20 µM. Q96LD8. 360,000 compounds, 0.64% hits; in the data active means inhibition mostly above about 40%, no sharp cut-off; inactive means mostly below about 27%
SENP6 inh – SENP6 protease inhibition; Q9GZR1; Recombinant SENP6 catalytic domain, aminoluciferin luminescence; inhibition, % at 10 µM; 330,000 compounds, 1.8% hits; AID 2599;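 active means inhibition above about 50% at the single tested dose, limit read from the data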;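 further: plate controls were DMSO wells with enzyme for no effect and DMSO wells lacking enzyme for full effect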
* hit, by the source's call; i = inactive; nt = no result shown.

SMILES	SENP8 block-1	TRAIL sens C8	SENP7 block	PPC-1+TRAIL kill	SENP8 block-2	SENP6 inh
C[C@@H]1CCCCO[C@H](CN(C)Cc2ccc(C(=O)O)cc2)[C@@H](C)CN([C@H](C)CO)C(=O)c2cc(NC(=O)CCC(F)(F)F)ccc2O1	nt	5	nt	nt	7	nt
Cc1coc2c1c(C)cc1oc(=O)c(CC(=O)N[C@@H](C)C(=O)O)c(C)c12	0	18	4	nt	-277	8
Cc1ccc(/C(N)=N/OC(=O)c2cccc(Cn3cc(C(F)(F)F)ccc3=O)c2)cc1	10	81*	5	4	13	-3
COC1=C(c2ccccc2)C(=O)c2ccccc2C1=O	3	0	13	1	92*	28
CC1(C2CC2)NC(=O)N(CC(=O)N2CCN(S(=O)(=O)c3ccc(F)c(F)c3)CC2)C1=O (stereo unspecified)	-9	-11	-4	nt	16	-25
Cc1ccc(NC(=O)c2sc3nc(CCl)[nH]c(=O)c3c2C)c(C)c1	nt	55*	nt	24	-3	nt
Cc1ccc(-c2cnc(-c3ccncc3)o2)cc1	2	17	10	9	-266	20
COc1ccc(/C(C#N)=C/c2ccccn2)cc1	54*	16	6	11	-281	64*
CC(=O)c1ccccc1NC(=O)COC(=O)/C=C/c1ccc(OC(F)F)cc1	0	5	-9	nt	1	-5
CCOC(=O)N1CCN(C(=O)c2cc3c(s2)-c2ccccc2OC3)CC1	-1	-9	-1	-1	-437	-13
OC[C@@H]1CC[C@@H](Cc2ccc(-c3ccccc3)cc2)O1	nt	1	63*	nt	18	nt
CCOC(=O)C1=C(O)/C(=C/c2cn(CC(=O)NCC3CCCO3)c3ccccc23)SC1=Nc1ccc(C)cc1 (stereo unspecified)	13	57*	-5	nt	-175	-3
COc1cc(/C=C2\COC/C(=C\c3cc(OC)c(OC)c(OC)c3)C2=O)cc(OC)c1OC	nt	72*	nt	41	0	nt
CN(C)C=Nc1ccc2nc3c(cc2c1)[nH]c1ccccc13	3	76*	9	nt	-286	9
O=C(c1ccco1)N1CCN(CCCCN2C(=O)c3ccccc3C2=O)CC1	-3	-22	15	29	9	0
CCCCCCCNC(=O)C1(CC2CC(c3cccc(Br)c3)=NO2)CCNCC1 (stereo unspecified)	-19	87*	4	nt	11	-16
Cc1ccc(CNc2ncccc2-c2nc3cc(Cl)ccc3o2)cc1	-2	-11	15	29	-260	10
C#CCOCCOCCOCCNc1nc(N2CCN(C(=O)CCCCCCCCCCNC(=O)Cn3cc(C[C@@H](C)O)nn3)CC2)nc(N2CCN(C(=O)CCCCCCCCCCNC(=O)[C@@H]([C@H](C)CC)n3cc(CCCCCN)nn3)CC2)n1	-15	93*	7	nt	7	-20
Nc1ccc2c(c1)C(=O)C(=O)c1ccccc1-2	97*	97*	98*	33	142*	89*
O=C(Nc1cccc(C(=O)O)c1)Nc1cccc2ccccc12	9	12	3	nt	-53	27
CC(=O)Nc1cccc(-c2ccnc3c2CC(C)(C(=O)Nc2cccc(C(C)=O)c2)O3)c1 (stereo unspecified)	nt	13	nt	nt	16	nt
Cc1cccc(-n2cnc3cc(C(=O)NCC4CCCO4)ccc32)c1 (stereo unspecified)	nt	3	nt	nt	13	nt
CC(C)N(N=Nc1ccc([N+](=O)[O-])cc1)C(C)C	1	-6	-4	4	20	11
COc1ccc(-c2cn3cccc(C)c3n2)cc1Br	59*	22	68*	28	-60	-9
COc1cccc(NC(=O)CCCCCn2nnc3ccccc3c2=O)c1	7	6	2	nt	13	-2
SMILES	SENP8 block-1	TRAIL sens C8	SENP7 block	PPC-1+TRAIL kill	SENP8 block-2	SENP6 inh
CC1(C)Cc2c(sc(NC(=O)C(=O)N3CCCC3)c2C(N)=O)CO1	5	-3	-14	nt	-15	-8
O=C1C(=NO)CCc2ccccc21	nt	46	nt	nt	42*	nt
Cc1occc1C(=O)N/N=C/C=C/c1ccc(N(C)C)cc1	39	22	46	nt	-386	50
CC1CCN(c2ccc(-c3cccc(NC(=O)C(F)(F)F)c3)nn2)CC1	49	97*	4	nt	-108	40
CC(OC(=O)c1cc(O)c2ccccc2c1O)C(=O)Nc1ccc(C(N)=O)cc1 (stereo unspecified)	17	57*	7	nt	-345	37
Cc1ccc(-c2nc(N/N=C/c3ccccc3[N+](=O)[O-])c3ccccc3n2)cc1	0	89*	14	31	10	4
CS(=O)(=O)N1N=C(c2ccc(Cl)cc2)CC1c1cccs1 (stereo unspecified)	21	-5	40	-5	8	51*
CN1CCN(c2ccc(NC(=O)N3CCc4ccccc43)cc2)CC1	-5	61*	1	nt	12	-20
CC(=O)N(C(C)=O)n1c(/C=C/c2ccc([N+](=O)[O-])cc2)nc2ccccc2c1=O	-4	-7	3	8	-56	-15
O=C(/C=C/c1cc(Br)ccc1F)OCC(=O)N1CCOCC1	-7	-6	-3	nt	-2	-2
O=C(NNC1=NS(=O)(=O)c2ccccc21)c1ccc([N+](=O)[O-])cc1	-12	61*	-20	nt	22	-18
CCN(CC)C(=O)C1=C(C)N(CCCN2CCCC2=O)C(=O)C(CC(=O)NCCCN(C)C)C1 (stereo unspecified)	nt	-22	nt	nt	2	nt
Cc1ccc(C(=O)OCc2cc3ccccc3[nH]c2=O)cc1	-2	10	-10	30	-31	-15
O=C(Nc1ccc(O)cc1)c1ccc2c(c1)C(=O)N(Cc1ccccc1)C2=O	1	63*	-5	nt	8	-10
COc1ccc(NC(=O)c2cc3ccccc3oc2=O)cc1	nt	50	nt	nt	28	nt
COc1cccc2sc3cc(NCc4ccc(C)o4)ccc3c(=O)c12	42	11	58*	nt	-466	30
O=C(Cn1nc(C(=O)O)c2ccccc2c1=O)Nc1cc(S(=O)(=O)N2CCCCC2)ccc1Cl	8	1	8	nt	9	4
CCc1cc2c(=O)c(-c3cnn(-c4ccccc4)c3)c(C)oc2cc1OCC(=O)Nc1ccc(F)c(F)c1	4	52*	2	15	10	4
CC(=O)c1ccc(OCc2cc(=O)n3ccsc3n2)cc1	-14	12	2	15	-11	7
COc1cc(N=Nc2cccc(S(N)(=O)=O)c2)c2ccccc2c1N	nt	0	nt	30	18	nt
Cc1ccc(NC(=O)N2CCc3ccccc3C2)cc1	-10	16	-1	32	-6	9
COc1cc(C(c2c(C)[nH][nH]c2=O)c2c(C)[nH][nH]c2=O)ccc1OC(=O)c1cccc([N+](=O)[O-])c1	-1	3	0	12	42*	-9
CCN(CC)c1ccc(C(=O)NNC(=O)CCl)cc1	1	5	8	5	-4	2
O=C(Cn1c(=O)n(Cc2ccccc2)c(=O)c2cc(Cl)ccc21)NCC1CCCO1 (stereo unspecified)	-10	-4	-9	nt	-2	-7
CCCS(=O)(=O)NC(=O)C1(C)CCN(C(=O)c2ccc(F)c(C)c2)C1 (stereo unspecified)	nt	-7	nt	nt	16	nt
CC1CCCN(C2=C(Cl)C(=O)N(c3cccc(Cl)c3)C2=O)C1 (stereo unspecified)	2	0	-1	19	18	12
O=C1CCC(=O)N1c1ccc(NC2CCN(Cc3ccccc3)CC2)c([N+](=O)[O-])c1	0	-8	9	2	37	-8
Oc1ccc2ccccc2c1N=Nc1ccccn1	15	18	-5	36	41*	23
